Measured values: PubChem BioAssay (NCATS)
Inconclusive results are not listed. Values without a mark were called inactive. Activity calls are given as the source filed them. The call rests on the fitted dose curve; in most records, active means well fitted inhibition curve with a large enough effect; inconclusive means small, poorly fitted or top-dose-only effect; inactive means no such curve, though single readings can be large or run the other way. Positions of bridges follow the written chain, without caps; N, C: chain ends. Non-standard residues stand in square brackets, D forms with d. Residues, ends and D or L forms follow the SMILES beside them. ξ: configuration not given here. *: point of attachment. Octanoyl(6-Me) = CCC(C)CCCCC(=O)*; ξThr(3R) = C[C@@H](O)C(N)C(=O)O; dDab = NCC[C@@H](N)C(=O)O; Dab = NCC[C@H](N)C(=O)O

Experiment: BET inhibitor-based combinations targeting novel dependencies in MECOM-rearranged (r) AML: UCSD-AML1 cell line (AID 2202235); further: nearly all actives have a fitted effect of over 40% in size;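 on viability (% of control): plate controls were DMSO vehicle wells for no effect and blank wells for full effect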
Conditions: UCSD-AML1 AML cells viability, CellTiter-Glo, 48 h; series mostly up to 46 µM; viability (% of control): at the top concentration
Text: Ecotropic viral insertion site 1 (EVI1) is located on chromosome 3q26.2 as part of the MECOM (MDS and EVI1 complex) locus. Under normal hematopoiesis, EVI1 is a regulator of hematopoietic stem cell maintenance and self-renewal and EVI1 levels decrease as the cells differentiate. In approximately 5-10% of de novo acute myeloid leukemia (AML) EVI1 is aberrantly expressed, including Chromosomal inv(3)(q21;q26.2) or t(3;3)(q21;q26.2) alterations (MECOM-r) that account for about 50% of AML with EVI1 overexpression 31. AMLs with high levels of EVI1 have a poor prognosis and an overall survival time averaging between 10-14 months. EVI1 overexpression confers resistance in leukemia cells, highlighting the need to develop new targeted therapies for EVI1 overexpressing AMLs. Here, we performed an unbiased chemical drug screening by evaluating the single agent activity of a collection of 2,480 oncology-focused, approved and investigational drugs (NCATS Mechanism Interrogation Plates, MIPE v5.0) against a panel of seven AML cell lines. These included four MECOM-r cell-lines (AML-191, AML-194, UCSD-AML1 and HNT-34) and three non-MECOM-r AMLs (MV4-11, OCI-AML3 and SET-2). Exploiting the mechanistic redundancy built in the library, we identified target-level sensitivities in MECOM-r AML cells and relative activity as compared to other AML subtypes.
A collection of 2480 mechanistically annotated dugs (MIPE v5.0) was used to screen four 3q26.2 rearranged AML cell lines and three non-3q26.2 rearranged AML cell lines. This library purposely exploits redundancy by including multiple inhibitors of key onco-targets, while simultaneously encompassing mechanistic diversity, targeting more than 800 distinct mechanisms of action. Briefly, cells were seeded in 5 uL of growth media using a Multidrop Combi dispenser into 1536 well white polystyrene tissue culture treated plates (Corning) at a density of 500cells/well. For each cell-line, for each of the 2480 drugs in MIPE v5.0 library, an 11-point dose curve was generated via a 1536 pin-tool. Plates were incubated for 48 hr at standard incubator conditions, covered by a stainless steel gasketed lid to prevent evaporation. Cell viability was determined by luminescence based, Cell Titer Glo assay (Promega). In detail, 3 uL of Cell Titer Glo were added to each well and plates were incubated at room temperature for 15 min with a stainless-steel lid in place. Luminescence readings were taken using a Viewlux (PerkinElmer) with a 2 s exposure time per plate. Compound dose-response curves were normalized to DMSO and empty well controls on each plate. Quantitative drug activity data from dose-response curves was determined utilizing area Under the Curve (AUC) and Z-transformed AUC (Z-AUC, a mean-centering transformation applied to each individual cell-line screened).
Potency means the concentration at half of the fitted maximal effect.

SMILES | viability (% of control) | Potency
Cc1ccc(NC(=O)C2(c3ccc4c(c3)OC(F)(F)O4)CC2)nc1-c1cccc(C(=O)O)c1 | 113% | –
CN(C)CCOc1cc(-c2cn[nH]c2)ccc1NC(=O)C1COc2ccccc2O1 (stereo not given) | 105% | –
Cc1cnc(Nc2cccc(CN3CCOCC3)c2)nc1Nc1cccc(S(=O)(=O)NC(C)(C)C)c1 | – | 1320 nM (active)
OCCN1CCN(CCCN2c3ccccc3Sc3ccc(C(F)(F)F)cc32)CC1 | 102% | –
CCCN[C@H]1CCc2nc(N)sc2C1 | 104% | –
O=C(O)C(O)Cc1ccc(O)c(O)c1 (stereo not given) | 104% [at 92.2 µM] | –
CN1c2cc(O)c(N=NC(N)=O)cc2CC1S(=O)(=O)O (stereo not given) | 109% | –
CC[C@@H]1C(=O)N(C)c2cnc(Nc3ccc(C(=O)NC4CCC(N5CCN(CC6CC6)CC5)CC4)cc3OC)nc2N1C(C)C (stereo not given in full) | – | 166 nM (active)
CS(=O)(=O)N(Cc1ccco1)CC(O)Cn1c2ccccc2c2ccccc21 (stereo not given) | 111% | –
Cc1nnc(C(C)C)n1C1CC2CCC(C1)N2CC[C@H](NC(=O)C1CCC(F)(F)CC1)c1ccccc1 (stereo not given in full) | 106% | –
CNC[C@H](O)c1ccc(O)c(O)c1 | 91.7% | –
COc1ccc(-c2cc3nccn3c(Nc3ncccc3C(N)=O)n2)cc1OC | – | 6610 nM (active)
CCn1c(-c2nonc2N)nc2cncc(CNC3CCNCC3)c21 | – | 5900 nM (active)
CC(=O)O[C@]1(C(C)=O)CC[C@H]2[C@@H]3C[C@H](C)C4=CC(=O)CC[C@]4(C)[C@H]3CC[C@@]21C | – | 10500 nM (active)
CO[C@@H](C)Cn1c(=O)n(C)c2cnc3ccc(-c4cncc(C(C)(C)O)c4)cc3c21 | – | 263 nM (active)
CC1(C)[C@@H](O)CC[C@]2(C)[C@H]3C(=O)C=C4[C@@H]5C[C@@](C)(C(=O)O)CC[C@]5(C)CC[C@@]4(C)[C@]3(C)CC[C@@H]12 | 98.8% | –
C[C@H](c1ccc(F)cc1CCCC(=O)O)N(c1cc(F)ccc1F)S(=O)(=O)c1ccc(Cl)cc1 | 103% | –
O=C(O)C[C@H](O)C[C@H](O)/C=C/c1c(C2CC2)nc2ccccc2c1-c1ccc(F)cc1 | – | 2630 nM (active)
Cc1cc2c(s1)Nc1ccccc1N=C2N1CCN(C)CC1 | 99.9% | –
Cc1cc2cc3c(C)cc(=O)oc3c(C)c2o1 | 112% | –

SMILES | viability (% of control) | Potency
CC(=O)OC1C(C)OC(Oc2c(-c3ccc(O)cc3)oc3cc(O)cc(O)c3c2=O)C(O)C1OC(C)=O (stereo not given) | 105% | –
O=C(Nc1ccc([N+](=O)[O-])cc1Cl)c1cc(Cl)ccc1O | – | 1320 nM (active)
N[C@@H](Cc1c[nH]c2ccc(O)cc12)C(=O)O | 113% | –
Cc1[nH]c(/C=C2\C(=O)Nc3ccc(F)cc32)c(C)c1C(=O)NCCN1CCCC1 | – | 8110 nM (active)
CCS(=O)(=O)N1CCN(c2ccc(Nc3ncc(C(N)=O)c(NC4CC4)n3)cc2)CC1 | – | 372 nM (active)
O=S(=O)(c1cccc2c(I)cccc12)N1CCCNCC1 | 96% | –
OC[C@H](Cc1ccccc1)Nc1nc(Oc2ccc3c(c2)CCC3)nc2c1ncn2Cc1ccc(-c2ccccc2)cc1 | – | 4680 nM (active)
Nc1nc(Cl)nc2c1ncn2[C@H]1C[C@H](O)[C@@H](CO)O1 | – | 29.5 nM (active)
CC(=O)Nc1ccc(C(=O)Nc2ccccc2N)cc1 | – | 10500 nM (active)
COc1cccc2c1c(O)c(C(=O)N(C)c1ccc(C(F)(F)F)cc1)c(=O)n2C | 92.8% | –
CCC[C@H](N[C@@H](C)C(=O)N1[C@@H]2CCCC[C@H]2C[C@H]1C(=O)O)C(=O)OCC | 117% | –
COc1ccc2c(c1)c(CC(=O)O)c(C)n2C(=O)c1ccc(Cl)cc1 | 111% | –
CCCS(=O)(=O)Nc1ccc(F)c(C(=O)c2c[nH]c3ncc(Cl)cc23)c1F | 117% | –
COc1cc(OC)c(/C=C/S(=O)(=O)Cc2ccc(OC)c(NCC(=O)O)c2)c(OC)c1 | – | 263 nM (active)
Clc1ccc(C(Cn2ccnc2)OCc2c(Cl)cccc2Cl)c(Cl)c1 (stereo not given) | 94% | –
O=C(/C=C/c1ccc(O)cc1)c1ccc(O)cc1O | 99% | –
CCC(C)CCCCC(=O)N[C@@H](CCN)C(=O)NC(C(=O)N[C@H](CCN)C(=O)N[C@@H]1CCNC(=O)C([C@@H](C)O)NC(=O)[C@@H](CCN)NC(=O)[C@@H](CCN)NC(=O)[C@@H](CC(C)C)NC(=O)[C@H](Cc2ccccc2)NC(=O)[C@H](CCN)NC1=O)[C@@H](C)O (stereo partly drawn) ({Octanoyl(6-Me)}-[Dab][ξThr(3R)][dDab][dDab][Dab]F[dL][dDab][dDab][ξThr(3R)]; lactam 4-C) | 65.7% | –
CN1CCN(C2CCN(C(=O)Nc3cc(Oc4ccc(NC(=O)C5(C(=O)Nc6ccc(F)cc6)CC5)c(F)c4)ccn3)CC2)CC1 | – | 7420 nM (active)
O=C(O)CCCc1c[nH]c2ccccc12 | 107% | –
COc1ccc(-n2c(SCCCN3C(=O)c4cccc5cccc(c45)C3=O)nnc2-c2ccncc2)cc1 | 101% | –
